Among the data in PubChem BioAssay (NCATS) are Potency and outcome values, retold here.

A short description of test [1]: qHTS for differential inhibitors of proliferation of Plasmodium falciparum line 7G8 (AID 1815).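 Note: parasite growth measured after three days of incubation.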 Note: potency is the fitted concentration of half-maximal effect. The settings on record: Plasmodium falciparum 7G8 proliferation inhibition; series mostly up to 28.7 µM. In general terms: qHTS replaces the single test concentration by a dilution series.
Test [2] is described as follows: qHTS for differential inhibitors of proliferation of Plasmodium falciparum line GB4 (AID 1816).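 Note: parasite growth measured after 72 h incubation.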 Note: potency is the fitted concentration of half-maximal effect. The following applies: Potency: Plasmodium falciparum GB4 proliferation inhibition; series mostly up to 28.7 µM.
A short description of test [3]: qHTS for differential inhibitors of proliferation of Plasmodium falciparum line 3D7 (AID 1876). Note: potency is the fitted concentration of half-maximal effect. The settings on record: P. falciparum 3D7 proliferation inhibition; series mostly up to 28.7 µM.
The nature of test [4]: qHTS for differential inhibitors of proliferation of Plasmodium falciparum line Dd2 (AID 1882). Note: nearly all actives have a fitted effect of over 65% in size. Note: potency is the fitted concentration of half-maximal effect. The following applies: Potency: Plasmodium falciparum Dd2 proliferation inhibition; series mostly up to 28.7 µM. The gist of the method: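 RBC culture, 0.3% parasitemia / 2.5% Hct final; cpd added by pin tool in DMSO; 72 h, 37 C, 5% CO2; lysis buffer + SYBR Green I, o/n RT dark; FI 485/535; norm. to artemisinin 0.29 uM and DMSO.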

Test [5] deals with Ferritin light chain (Equus caballus) (UniProt P02791). As to the kind of experiment: qHTS Validation Assay for Identification of Novel General Anesthetics (AID 2323). The settings on record: horse apoferritin, anesthetic-site fluorescent probe displacement; series mostly up to 76.9 µM. Summed up:
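Competitive displacement of profluorescent 1-aminoanthracene (1-AMA, 50% saturated solution in PBS) from 10 uM horse-spleen apoferritin. Compounds incubated 10 min at room temperature; fluorescence read at 380 nm excitation/535 nm emission, normalized to free 1-AMA and complex, fitted with four-parameter Hill equation.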

Test [6] in a line: qHTS for differential inhibitors of proliferation of Plasmodium falciparum line D10 (AID 1877).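 Note: parasites grown with compound for 72 h before DNA staining.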 Note: potency is the fitted concentration of half-maximal effect. The following applies: series mostly up to 28.7 µM.
A short description of test [7]: qHTS for differential inhibitors of proliferation of Plasmodium falciparum line HB3 (AID 1886).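 Note: parasites grown with compound for 72 h before SYBR Green readout.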 Note: potency is the fitted concentration of half-maximal effect. The following applies: Potency: Plasmodium falciparum HB3 proliferation inhibition; series mostly up to 28.7 µM.
Test [8] in a line: qHTS for differential inhibitors of proliferation of Plasmodium falciparum line W2 (AID 1883).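 Note: parasites grown with compound for 72 h before lysis and staining.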 Note: potency is the fitted concentration of half-maximal effect. The settings on record: Potency: Plasmodium falciparum W2 proliferation inhibition; series mostly up to 28.7 µM.
Test [9] can be described thus: qHTS Assay for Modulators of Human Peripheral Myelin Protein 22 (PMP22) Expression/Activity (AID 1967; active = well fitted curve in the direction sought with a large enough effect in the signal ratio; the % refers to the signal ratio). The settings on record: Cell-based PMP22 reporter, dual-color luciferase ratio, 0% = compound-free control cells, mouse Pmp22 promoter in mouse Schwann cells; series mostly up to 115 µM. The gist of the method:
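MSC80 mouse Schwann cells stably carrying Pmp22 promoter–green click beetle luciferase plus EF-alpha–red luciferase control were dosed for 24h at 37 °C. Dual-colour luminescence was filter-overlap corrected; %Activity came from green/red ratio versus untreated cells.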

Records with an inconclusive call do not appear. Active and inactive are the calls of the source. Unless noted, calls come from the whole dose curve; as a rule, active = well fitted curve in the direction sought with a large enough effect; inconclusive = small, poorly fitted or top-dose-only effect, or another doubt; inactive = no such curve, though single readings can be large; an effect the other way counts as inactive or inconclusive.

Ferritin light chain (Equus caballus), sequence (P02791 2-175 limits assumed): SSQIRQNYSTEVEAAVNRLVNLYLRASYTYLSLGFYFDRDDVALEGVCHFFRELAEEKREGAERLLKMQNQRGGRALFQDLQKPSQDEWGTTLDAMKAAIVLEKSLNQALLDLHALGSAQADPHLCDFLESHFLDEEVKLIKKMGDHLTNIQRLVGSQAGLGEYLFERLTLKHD

With `CC(C)NC[C@H](O)c1ccc(O)c(O)c1`, the Potency result in test [1], in test [2], in [3] and in test [4] was “inactive” each time. Moreover, the result in test [5] was inactive.
`CC1=C(CC(=O)O)c2cc(F)ccc2/C1=C\c1ccc(S(C)=O)cc1` (configuration not stated): the Potency entry in [1], in test [2], in test [3], in test [6], in test [4] and in [7] was “inactive” throughout.
For the compound `OCc1cc(C(O)CNCCCCCCOCCCCc2ccccc2)ccc1O` (configuration not stated), the Potency was 8.91 µM (active) in test [1]; 8.91 µM (active) in test [2]; 8.91 µM (active) in [3]; 12.6 µM (active) in [6]; 7.08 µM (active) in [8]; 10 µM (active) in [7].
Take `CC(C(O)c1ccc(O)cc1)N1CCC(Cc2ccccc2)CC1` (configuration not stated): the Potency was 7.08 µM (active) in test [1]; 3.98 µM (active) in [2]; 4.47 µM (active) in test [3]; 10 µM (active) in test [4]; 2.82 µM (active) in test [8]; 5.01 µM (active) in test [7]. Also, the compound was called inactive in test [5].
In the case of `C[C@](N)(Cc1ccc(O)cc1)C(=O)O`, the Potency result in test [1], in test [2], in test [3], in [6], in [4] and in [8] was “inactive” throughout. The Potency entry in [7] is “inactive”. For the same compound, the call in test [5] was inactive.
Regarding `CCN(CC)CCCC(C)Nc1c2ccc(Cl)cc2nc2ccc(OC)cc12` (configuration not stated), the Potency in test [1] is 0.178 µM (active); in [2] it was 0.0891 µM (active); in test [3], 0.1 µM (active); in [6], 0.0891 µM (active); in test [4], 0.126 µM (active); in test [8] it was 0.0891 µM (active). The Potency in test [7] was 0.0891 µM (active).
Turning to `CC1=C(/C=C/C(C)=C/C=C/C(C)=C/C(=O)O)C(C)(C)CCC1`, the Potency in test [1] is 14.1 µM (active).
The same measure, in the same setting: the result for `C[C@]12CC[C@@H]3c4ccc(O)cc4CC[C@H]3[C@@H]1CCC2=O` reads 3.98 µM (active).
As for `CCCCCCCCCCCCCCCC(=O)NCCO`, in test [9], the result was inactive.
